In all, about 350,000 compounds went through this assay and about 7,000 (2%) were called active. Cut-off read from the data, not from the text of the source: active = activation above about 40%; inconclusive = no clear call, values can overlap the other calls; inactive = below that. Many of the other results were omitted from the sample, so actives are more common in it than they were.

51 molecules from PubChem BioAssay AID602393 (Broad Institute, 2012) can be followed below.

This test can be described thus: Bmi1 luciferase reporter increase in mESCs, primary screen, esBAF inhibitor project, mouse ES cells, Bmi1 luciferase knock-in, single point (AID 602393).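 Note: 0% = median of the plate's neutral control wells and 100% = double that signal; a rise in the Bmi1 reporter signal indicates esBAF inhibition.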 As to conditions: 24 h, at 12.5 µM, active compounds read high, 100% = twice the neutral-well signal. Background: A reporter such as luciferase makes a cellular process visible.
For the molecule `COc1cccc(S(=O)(=O)N[C@@H]2CC[C@H](CCNC(=O)Cc3ccncc3)O[C@@H]2CO)c1`, the reporter increase is 3.37% (inactive). To `O=C(C[C@H]1CC[C@H](NC(=O)c2ccncc2)[C@H](CO)O1)Nc1ccccc1` belongs 6.5% (inactive); to `CCc1ccccc1NC(=O)c1cc(-c2ccc3c(c2)OCO3)on1`, 43.8% (active); to `Cc1noc(C)c1S(=O)(=O)Nc1ccc2c(c1)C(=O)N([C@H](C)CO)C[C@H](C)[C@H](CN(C)S(=O)(=O)c1cn(C)cn1)OCCCC[C@@H](C)O2`, -2.07% (inactive).

`CO[C@H]1CN(C)C(=O)c2cc(NS(=O)(=O)CC(F)(F)F)ccc2OC[C@@H](C)N(Cc2nccs2)C[C@@H]1C`: the reporter increase is -3.43% (inactive). For `O=C(NCCc1ccc2c(c1)OCCO2)c1cc2ccccc2o1`, the reporter increase was 24.4% (inactive).

As to `Cc1cccc(CN(C)C[C@@H]2OCc3cn(nn3)CCCC(=O)N([C@@H](C)CO)C[C@H]2C)c1`, the reporter increase was -0.643% (inactive). Consider `COC(=O)c1ccc(OC(=O)c2cnccn2)cc1`, for which the reporter increase is 2.58% (inactive). As for `O=C(NCC(=O)N1CCN(c2ccccc2F)CC1)c1cccs1`, the figure is 28.1% (inactive). To `O=C(c1cccc(F)c1)N1CC[C@@H]2[C@@H](CO)Nc3ccc(C#Cc4cccc(F)c4)cc3[C@@H]21` belongs 2.36% (inactive); to `COc1ccccc1CNC(=O)C[C@@H]1CC[C@H]2[C@@H](COc3ccc(NS(=O)(=O)c4ccc(C)cc4)cc3C(=O)N2C)O1`, 1.61% (inactive); to `Cc1noc(C)c1CCC(=O)O`, -5.69% (inactive). As for `CCCCCOc1ccc(/C=C/C(=O)NCCc2nc3ccccc3[nH]2)cc1OC`, the figure is 1.93% (inactive); as for `COc1ccccc1NC(=O)C1CCCN(c2cc(C)nc3ncnn23)C1` (stereo unspecified), -8.67% (inactive). Consider `COCCCN1C(=O)c2ccc(C(=O)OCC(=O)NCc3ccccc3OC)cc2C1=O`, for which the reporter increase was -0.788% (inactive). To `CCOC(=O)Cc1csc(NC(=O)Nc2ccccc2)n1` belongs 47.4% (active); to `COc1cccc(C(=O)Nc2cccnc2)c1OC`, 0.381% (inactive); to `Cc1noc(C)c1S(=O)(=O)N(C)C[C@@H]1OCCCC[C@H](C)Oc2ccc(NC(=O)Nc3ccc4c(c3)OCO4)cc2C(=O)N([C@H](C)CO)C[C@H]1C`, 2% (inactive). As for `COC(=O)/C=C/C(=O)NCc1ccco1`, the figure is 8.72% (inactive). For `COc1ccc(C(=O)Nc2nncs2)c(OC)c1`, the reporter increase is 72.1% (active). To `C[C@H](CO)N1C[C@H](C)[C@@H](CN(C)Cc2ccc(C(=O)O)cc2)Oc2ccc(NS(=O)(=O)c3cn(C)cn3)cc2CC1=O` belongs -1.15% (inactive); to `CCC(=O)NC(=Nc1nc2ccccc2s1)NC(=O)CC`, 65.4% (active). Regarding `Cc1ccoc1C(=O)Nc1cccc(Oc2ccccc2)c1`, the reporter increase is 69.9% (active). As for `COCCNC(=O)C[C@H]1CC[C@@H]2[C@@H](COc3ccc(NC(=O)C4CCOCC4)cc3C(=O)N2C)O1`, the figure is 0.774% (inactive); as for `C[C@H](O)C#Cc1cnc2c(c1)C(=O)N([C@@H](C)CO)C[C@H](C)[C@H](CN(C)C(=O)c1ccccc1)O2`, -2.39% (inactive); as for `O=C(NC1CCC1)[C@H]1[C@H](CO)[C@H]2Cn3c(ccc(-c4ccccc4)c3=O)[C@@H]1N2Cc1cocn1`, 12.8% (inactive). To `CO[C@@H]1CN(C)C(=O)c2cc(NS(=O)(=O)Cc3ccccc3)ccc2OC[C@H](C)NC[C@H]1C` belongs -0.575% (inactive); to `COc1ccc(C(=O)NC(C)CCc2ccccc2)c(OC)c1` (stereo unspecified), -1.75% (inactive). As for `O=C(C[C@H]1CC[C@H]2[C@@H](COC[C@@H](O)CN2S(=O)(=O)c2cccc(Cl)c2)O1)NC1CCCC1`, the figure is 0.9% (inactive); as for `Cc1ccc(Nc2ncnc3c2cnn3C)c(C)c1`, -6% (inactive); as for `Cc1ccccc1OCC(=O)Nc1ccc2c(c1)ncn2C`, 68.1% (active). Turning to `O=C(C1CCOCC1)N1C[C@H]2[C@@H](c3ccccc31)[C@@H](CO)N2Cc1ccccc1F`, the reporter increase was 0.141% (inactive). `COc1ccc(NC(=O)Nc2ccc3c(c2)[C@@H]2C[C@H](CC(=O)N[C@@H](C)c4ccccc4)O[C@@H](CO)[C@@H]2O3)cc1`: the reporter increase was -1.34% (inactive). To `CCOC(=O)c1oc2ccccc2c1NC(=O)c1cccs1` belongs -0.529% (inactive); to `CCOC(OCC)c1ccc(/C=C\c2nccc(N)n2)cc1`, 46.6% (active); to `O=C(C[C@H]1C[C@H]2c3cc(NC(=O)C4CCOCC4)ccc3O[C@H]2[C@@H](CO)O1)NCC1CC1`, 0.385% (inactive). As for `Cn1c(=NC(=O)c2ccco2)sc2cccc(F)c21`, the figure is 29% (inactive). As for `CCOC(=O)N1CCN(S(=O)(=O)c2ccc(OC)cc2)CC1`, the figure is -4.19% (inactive); as for `CSc1ccccc1NC(=O)c1cc(C2CC2)on1`, 53.9% (active); as for `CN1[C@@H]2CN(C(=O)c3ccc(F)cc3)c3ccccc3[C@@H]2[C@@H]1CO`, 2.63% (inactive).

For the molecule `CCOC(=O)C1(C)CCCN(C(=O)c2cccc(Cl)c2)C1` (stereo unspecified), the reporter increase is -1.3% (inactive). To `Oc1ccc(-c2cccc(-c3ccc(O)cc3)c2)cc1` belongs 57.6% (active).

For `Cc1ccc(C)c(OCc2cc(C(=O)N3CCN(c4cnccn4)CC3)no2)c1`, the reporter increase is 3.21% (inactive). In the case of `COc1cc2ccccc2cc1C(=O)Nc1ccncc1`, the reporter increase is 60% (active).

Regarding `Cn1cccc1C(=O)N1CCc2ccccc2C1`, the reporter increase was 28.8% (inactive). `CCCNC(=O)N[C@H]1C=C[C@@H](CC(=O)NC2CCCCC2)O[C@H]1CO`: the reporter increase is 0.216% (inactive). As for `O=C(OCC(O)C(O)COC(=O)c1ccccc1)c1ccccc1` (stereo unspecified), the figure is -4.1% (inactive). Consider `CCC(=O)N1c2ccc(S(=O)(=O)CCC(=O)N3CCN(c4ccccc4)CC3)cc2CC1C` (stereo unspecified), for which the reporter increase is 29.9% (inactive).

As for `CCc1nnc(SCc2cccc(F)c2)nc1CC`, the reporter increase is -1.92% (inactive). As for `CN1c2ccc(-c3cccc(F)c3)cc2[C@H]2[C@H](CCN2C(=O)C2CCCC2)[C@@H]1CO`, the figure is 2.05% (inactive).

In the case of `N#CCC(=O)NC(=O)NCC1CC1`, the reporter increase is 6.44% (inactive).
